PubChem BioAssay (EPA / NIEHS)
Records with an inconclusive call do not appear. Calls of active or inactive are those of the source. The calls were made as follows, unless noted: active = hit-call score of the fitted dose curve at least 0.9, where 1 is the maximum; inconclusive = response in the unintended direction; inactive = score below 0.9.

Key:
[1] = molecular target: human Norepinephrine Transporter (NET), SLC6A2 (gene 6530) (UniProt P23975); assay: NVS_TR_hNET: NovaScreen (NVS) Transporter Assay for human Norepinephrine Transporter (NET) (AID 2283377);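 also: cell-free membrane protein extracted from CHO cells expressing human NET; displacement of radioligand from human NET seen as loss of scintillation signal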
Method in brief: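 Scintillation counts of filter-retained radioligand served as the readout, taken 1 h post-dosing in a cell-free CHO-derived system. Test chemicals ran first at 25 uM in duplicate; confirmed hits were retested across concentrations.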

[2] = CEETOX_H295R_11DCORT: CeeTox H295R High-throughput Steroidogenesis Assay for 11-Deoxycortisol (11DCORT) (AID 2283432; active = hit-call score of the fitted dose curve at least 0.9, where 1 is the maximum; inactive = score below 0.9;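 as to AC50: 11-deoxycortisol secreted into the medium measured by LC-MS/MS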); details: actives raise or lower the signal
Method in brief: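 Human adrenal H295R cells were prestimulated with 10 uM forskolin for 48 h, then exposed to test chemical (0.1% DMSO final) for 48 h. Medium 11-deoxycortisol was quantified by MTBE extraction and HPLC-MS/MS; bidirectional fitting relative to DMSO.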

[3] = CEETOX_H295R_OHPREG: CeeTox H295R High-throughput Steroidogenesis Assay for OH-Pregnenolone (OHPREG) (AID 2283434; active = hit-call score of the fitted dose curve at least 0.9, where 1 is the maximum; inactive = score below 0.9); details: actives raise or lower the signal
Method in brief: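 Hormone levels in spent medium were measured by tandem mass spectrometry following liquid-liquid extraction. Cells (H295R) had been forskolin-stimulated (10 uM, 48 h) before a 48 h chemical exposure at 0.1% DMSO, with activity fitted in both directions against DMSO.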

[4] = CEETOX_H295R_OHPROG: CeeTox H295R High-throughput Steroidogenesis Assay for OH-Progesterone (OHPROG) (AID 2283435; active = hit-call score of the fitted dose curve at least 0.9, where 1 is the maximum; inactive = score below 0.9;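 as to AC50: 17alpha-hydroxyprogesterone secreted into medium measured by HPLC-MS/MS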); details: actives raise or lower the signal
Method in brief: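 H295R, 10 uM forskolin prestim 48 h; cmpd in 0.1% DMSO 48 h; medium MTBE-extracted, HPLC-MS/MS for OH-progesterone; 7-pt std curve; bidirectional fit vs DMSO; MTT viability, chemicals diluted until viability >/=70%.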

[5] = CEETOX_H295R_ANDR: CeeTox H295R High-throughput Steroidogenesis Assay for Androstenedione (ANDR) (AID 2283436; active = hit-call score of the fitted dose curve at least 0.9, where 1 is the maximum; inactive = score below 0.9); details: actives raise or lower the signal
Method in brief: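 Read-out is androstenedione secreted into medium, measured by tandem mass spectrometry after liquid-liquid extraction. Cells were H295R, dosed for 48 h per modified OECD 456; activity fitted in both directions relative to DMSO.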

[6] = CEETOX_H295R_CORTIC: CeeTox H295R High-throughput Steroidogenesis Assay for Corticosterone (CORTIC) (AID 2283437; active = hit-call score of the fitted dose curve at least 0.9, where 1 is the maximum; inactive = score below 0.9;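 also: corticosterone secreted into medium quantified by mass spectrometry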); details: actives raise or lower the signal
Method in brief: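 Corticosterone secreted into medium is measured by reverse-phase HPLC with tandem MS following liquid-liquid extraction. Cells are forskolin-stimulated (10 uM, 48 h) before 48 h test exposure; activity fitted in both directions against DMSO.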

[7] = CEETOX_H295R_CORTISOL: CeeTox H295R High-throughput Steroidogenesis Assay for Cortisol (AID 2283438; active = hit-call score of the fitted dose curve at least 0.9, where 1 is the maximum; inactive = score below 0.9;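 also: cortisol secreted into medium quantified by LC-MS/MS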); details: actives raise or lower the signal
Method in brief: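 Forskolin 10 uM 48 h prestim → test cmpd in DMSO (0.1% final) 48 h → medium MTBE-extracted → LC-MS/MS cortisol vs 7-pt std curve. Gain/loss of signal fitted vs DMSO. MTT viability in same wells.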

[8] = CEETOX_H295R_DOC: CeeTox H295R High-throughput Steroidogenesis Assay for DOC (AID 2283439; active = hit-call score of the fitted dose curve at least 0.9, where 1 is the maximum; inactive = score below 0.9); details: actives raise or lower the signal
Method in brief: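 Readout: 11-deoxycorticosterone in culture medium by reverse-phase C18 HPLC with ESI+ tandem MS after MTBE extraction. Cells: H295R, forskolin-primed (10 uM, 48 h), chemical-treated 48 h; DMSO 0.1% final. Activity fitted bidirectionally versus DMSO.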

[9] = CEETOX_H295R_PROG: CeeTox H295R High-throughput Steroidogenesis Assay for Progesterone (PROG) (AID 2283442; active = hit-call score of the fitted dose curve at least 0.9, where 1 is the maximum; inactive = score below 0.9;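 as to AC50: human H295R adrenal cells primed with 10 µM forskolin before dosing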); details: actives raise or lower the signal
Method in brief: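 H295R human adrenal cells were prestimulated with 10 uM forskolin for 48 h, then exposed to test chemical (0.1% DMSO final) for 48 h. Medium progesterone was MTBE-extracted and quantified by HPLC-MS/MS, with bidirectional fitting against DMSO.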

[10] = molecular target: mouse Estrogen Receptor alpha (Era), Esr1 (gene 13982) (UniProt P19785); assay: NVS_NR_mERa: NovaScreen (NVS) Nuclear Receptor Binding Assay for mouse Estrogen Receptor alpha (Era) (AID 2283378);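 also: hit means loss of bound radioligand signal relative to DMSO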
Method in brief: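 Cell-free radioligand binding with extracted mouse Era protein; competitive displacement of radiolabelled ligand, read by filter-based scintillation counting 18 hours after dosing. Loss of signal versus DMSO baseline taken as binding; single screening concentration 25 uM, actives followed in concentration series.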

[11] = molecular target: Agonist Androgen Response Element (ARE), AR (gene 367) (UniProt P10275); assay: OT_AR_ARELUC_AG_1440: Odyssey Thera (OT) 24-hour CHO-K1 Luciferase Assay for Agonist Androgen Response Element (ARE) (AID 2283379)
Method in brief: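 Agonist mode, 24 h exposure in CHO-K1 ARE-luciferase cells; values reflect luminescence induction over vehicle.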

[12] = molecular target: Estrogen receptor (Homo sapiens) (UniProt P03372); assay: OT_ERa_GFPERaERE_0480: Odyssey Thera (OT) 8-hour HeLa Transcription Induction Assay for Estrogen Receptor (AID 2283381; active = hit-call score of the fitted dose curve at least 0.9, where 1 is the maximum; inactive = score below 0.9)
Method in brief: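 Fluorescent reporter signal, imaged by microscopy and scored with image-analysis algorithms, was taken 8 h after chemical dosing of HeLa cells; activity was fitted upward relative to DMSO.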

[13] = molecular target: Retinoic acid receptor RXR-alpha (Homo sapiens) (UniProt P19793); assay: OT_NURR1_NURR1RXRa_1440: Odyssey Thera (OT) 24-hour HEK293T Protein Complementation Assay for Nurr1/retinoid X receptor (RXR) (AID 2283386)
Method in brief: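 Interaction of Nurr1 with RXRα brings fused reporter fragments together in human HEK293T cells, restoring a functional reporter. Fluorescence intensity is measured 24 h after chemical treatment, and values are analysed in the positive direction against DMSO.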

[14] = molecular target: Peroxisome proliferator-activated receptor gamma (Homo sapiens) (UniProt P37231); assay: OT_PPARg_PPARgSRC1_0480: Odyssey Thera (OT) 8-hour Protein-Complementation Assay for Peroxisome Proliferator-activated Receptor Gamma / SRC-1 Co-activator (AID 2283387)
Method in brief: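 Protein-fragment complementation of split Venus YFP reports PPARg/SRC-1 interaction in HEK293T (transfected 48 h before treatment), exposed 8 h. Readout: N/C fluorescence ratio at 488 nm from imaging, Draq5 for segmentation, positive fit relative to DMSO.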

[15] = molecular target: Bile acid receptor (Homo sapiens) (UniProt Q96RI1); assay: OT_FXR_FXRSRC1_0480: Odyssey Thera (OT) 8-hour HEK293T Protein-Complementation Assay for Farnesoid X receptor/SRC-1 Co-activator (AID 2283383)
Method in brief: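 Human kidney HEK293T cells carried FXR/SRC-1 fragment-complementation constructs. Compounds were added and incubated 8 h. Reporter reassembly upon receptor–co-activator interaction was then quantified by fluorescence, with curves fitted in the positive direction relative to DMSO.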

[16] = molecular target: Retinoic acid receptor RXR-alpha (Homo sapiens) (UniProt P19793); assay: OT_NURR1_NURR1RXRa_0480: Odyssey Thera (OT) 8-hour HEK293T Protein Complementation Assay for Nurr1/retinoid X receptor (RXR) (AID 2283385)
Method in brief: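 8 h compound exposure, HEK293T; Nurr1/RXRα fragment complementation; fluorescence intensity; positive fitting direction vs DMSO baseline.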

[17] = molecular target: Estrogen receptor beta (Homo sapiens) (UniProt Q92731); assay: OT_ER_ERbERb_1440: Odyssey Thera (OT) 24-hour HEK293T Protein-Complementation Assay for Estrogen Receptor-beta/-beta Homodimer (AID 2283380);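 also: fluorescence gain from ER beta LBD homodimer complementation read by laser scanning cytometry; scored as signal increase over DMSO baseline for both agonists and antagonists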
Method in brief: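 Fluorescence increase, nuclear for agonists or whole-cell for antagonists, relative to DMSO vehicle, quantified by laser scanning cytometer after fixation and Draq5 staining. Readout from 24 h treatment of HEK293T cells carrying complementation-paired ER beta LBD (aa 310-547).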

[18] = CEETOX_H295R_ESTRADIOL: CeeTox H295R High-throughput Steroidogenesis Assay for Estradiol (AID 2283440; active = hit-call score of the fitted dose curve at least 0.9, where 1 is the maximum; inactive = score below 0.9;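 also: estradiol secreted into medium quantified by LC-MS/MS after dansyl derivatisation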); details: actives raise or lower the signal
Method in brief: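 H295R adrenocortical cells were prestimulated with 10 uM forskolin for 48 h, then exposed to test chemical in 0.1% DMSO for 48 h. Medium estradiol was extracted with MTBE, dansyl-derivatized and quantified by HPLC-MS/MS; bidirectional fit versus DMSO.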

[19] = CEETOX_H295R_ESTRONE: CeeTox H295R High-throughput Steroidogenesis Assay for Estrone (AID 2283441; active = hit-call score of the fitted dose curve at least 0.9, where 1 is the maximum; inactive = score below 0.9;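 also: estrone secreted into medium measured by LC-MS/MS after dansyl derivatization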); details: actives raise or lower the signal
Method in brief: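 H295R cells prestimulated 48 h with 10 uM forskolin, then exposed 48 h to chemicals in 0.1% DMSO final; estrone in medium extracted with MTBE, dansyl-derivatized, quantified by HPLC-MS/MS; bidirectional fitting versus DMSO, viability by MTT.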

[20] = molecular target: Peroxisome proliferator-activated receptor gamma (Homo sapiens) (UniProt P37231); assay: OT_PPARg_PPARgSRC1_1440: Odyssey Thera (OT) 24-hour Protein-Complementation Assay for Peroxisome Proliferator-activated Receptor Gamma/ SRC-1 Co-activator (AID 2283388)
Method in brief: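 HEK293T cells transiently transfected with PPARg and SRC-1 fused via (Gly4Ser)2 linker to split Venus YFP fragments (IFP1/IFP2) were dosed 24 h; fixed, Draq5-stained, imaged at 488/635 nm; nuclear/cytoplasmic fluorescence ratio scored versus DMSO baseline, gain-of-signal.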

Measured: AC50

Chain of Estrogen receptor (Homo sapiens) (P03372 whole entry, looked up): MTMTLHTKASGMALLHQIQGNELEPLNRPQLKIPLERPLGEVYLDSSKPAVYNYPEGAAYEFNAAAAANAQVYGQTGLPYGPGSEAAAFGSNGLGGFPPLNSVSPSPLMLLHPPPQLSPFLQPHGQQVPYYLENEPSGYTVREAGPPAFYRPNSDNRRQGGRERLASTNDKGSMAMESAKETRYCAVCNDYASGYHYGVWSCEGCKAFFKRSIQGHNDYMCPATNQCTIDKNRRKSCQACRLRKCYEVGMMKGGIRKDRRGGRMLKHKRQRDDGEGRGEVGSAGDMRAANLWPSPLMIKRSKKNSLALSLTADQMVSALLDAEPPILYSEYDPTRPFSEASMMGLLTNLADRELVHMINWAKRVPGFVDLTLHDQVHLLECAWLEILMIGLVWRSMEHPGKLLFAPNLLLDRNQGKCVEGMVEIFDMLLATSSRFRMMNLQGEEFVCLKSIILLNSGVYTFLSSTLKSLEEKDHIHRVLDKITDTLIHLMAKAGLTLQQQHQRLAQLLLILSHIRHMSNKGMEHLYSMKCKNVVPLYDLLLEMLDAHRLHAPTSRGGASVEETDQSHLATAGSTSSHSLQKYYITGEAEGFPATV
Chain of Retinoic acid receptor RXR-alpha (Homo sapiens) (P19793 whole entry, looked up, the tested form may be a part): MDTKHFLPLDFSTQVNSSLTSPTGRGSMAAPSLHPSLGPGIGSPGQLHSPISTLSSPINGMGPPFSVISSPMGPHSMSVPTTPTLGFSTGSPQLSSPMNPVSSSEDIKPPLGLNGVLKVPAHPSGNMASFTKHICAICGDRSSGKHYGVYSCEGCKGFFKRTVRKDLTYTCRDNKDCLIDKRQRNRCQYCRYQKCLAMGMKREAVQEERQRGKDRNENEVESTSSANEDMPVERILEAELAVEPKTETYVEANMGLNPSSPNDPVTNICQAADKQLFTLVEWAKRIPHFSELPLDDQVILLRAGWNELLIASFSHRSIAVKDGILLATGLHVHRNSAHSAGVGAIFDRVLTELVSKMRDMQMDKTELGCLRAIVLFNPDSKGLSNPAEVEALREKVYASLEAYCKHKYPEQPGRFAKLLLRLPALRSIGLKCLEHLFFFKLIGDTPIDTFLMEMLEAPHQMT
Chain of Bile acid receptor (Homo sapiens) (Q96RI1 whole entry, looked up, the tested form may be a part): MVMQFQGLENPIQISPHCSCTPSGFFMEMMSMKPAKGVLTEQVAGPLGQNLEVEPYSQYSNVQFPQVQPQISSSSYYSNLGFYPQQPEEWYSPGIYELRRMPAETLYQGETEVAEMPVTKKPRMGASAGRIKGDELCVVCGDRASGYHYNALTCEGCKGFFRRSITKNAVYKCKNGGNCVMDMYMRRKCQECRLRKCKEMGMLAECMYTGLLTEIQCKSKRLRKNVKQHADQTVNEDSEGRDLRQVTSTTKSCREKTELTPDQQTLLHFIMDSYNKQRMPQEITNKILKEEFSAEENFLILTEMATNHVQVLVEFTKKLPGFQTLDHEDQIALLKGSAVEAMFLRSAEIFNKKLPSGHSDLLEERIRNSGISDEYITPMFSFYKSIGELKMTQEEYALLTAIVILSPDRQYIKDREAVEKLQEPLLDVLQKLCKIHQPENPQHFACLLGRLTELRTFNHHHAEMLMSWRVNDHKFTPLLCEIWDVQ
Chain of mouse Estrogen Receptor alpha (Era), Esr1 (gene 13982) (P19785 whole entry, looked up): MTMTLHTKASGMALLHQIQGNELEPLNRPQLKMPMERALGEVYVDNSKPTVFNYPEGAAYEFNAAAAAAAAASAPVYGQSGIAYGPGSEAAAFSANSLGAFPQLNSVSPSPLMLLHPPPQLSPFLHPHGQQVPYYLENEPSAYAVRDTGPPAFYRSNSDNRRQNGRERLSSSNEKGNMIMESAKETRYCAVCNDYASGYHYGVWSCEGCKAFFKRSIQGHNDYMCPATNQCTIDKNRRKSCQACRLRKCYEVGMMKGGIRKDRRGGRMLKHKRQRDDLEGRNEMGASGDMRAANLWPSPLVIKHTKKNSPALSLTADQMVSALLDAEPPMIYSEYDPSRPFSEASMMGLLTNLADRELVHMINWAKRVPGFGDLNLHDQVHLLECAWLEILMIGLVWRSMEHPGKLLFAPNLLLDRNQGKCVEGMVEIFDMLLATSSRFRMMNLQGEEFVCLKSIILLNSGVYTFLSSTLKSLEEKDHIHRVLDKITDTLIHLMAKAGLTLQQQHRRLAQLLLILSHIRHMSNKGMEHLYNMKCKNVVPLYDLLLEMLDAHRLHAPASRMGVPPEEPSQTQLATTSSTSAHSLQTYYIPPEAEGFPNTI
Chain of Estrogen receptor beta (Homo sapiens) (Q92731 whole entry, looked up, the tested form may be a part): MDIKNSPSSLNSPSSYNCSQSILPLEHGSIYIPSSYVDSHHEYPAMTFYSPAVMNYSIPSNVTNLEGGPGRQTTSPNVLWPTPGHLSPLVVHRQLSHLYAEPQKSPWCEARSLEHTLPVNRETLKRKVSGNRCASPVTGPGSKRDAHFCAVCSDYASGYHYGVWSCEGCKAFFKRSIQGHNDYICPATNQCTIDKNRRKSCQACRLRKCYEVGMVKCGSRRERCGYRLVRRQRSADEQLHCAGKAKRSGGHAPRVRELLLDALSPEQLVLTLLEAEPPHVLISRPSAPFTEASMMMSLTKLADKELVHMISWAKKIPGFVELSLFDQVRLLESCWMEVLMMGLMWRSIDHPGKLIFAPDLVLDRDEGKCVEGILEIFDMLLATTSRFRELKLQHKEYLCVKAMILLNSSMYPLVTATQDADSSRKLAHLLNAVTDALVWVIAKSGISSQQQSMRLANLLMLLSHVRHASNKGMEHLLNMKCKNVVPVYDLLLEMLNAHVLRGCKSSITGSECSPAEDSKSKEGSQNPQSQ
Chain of Peroxisome proliferator-activated receptor gamma (Homo sapiens) (P37231 whole entry, looked up, the tested form may be a part): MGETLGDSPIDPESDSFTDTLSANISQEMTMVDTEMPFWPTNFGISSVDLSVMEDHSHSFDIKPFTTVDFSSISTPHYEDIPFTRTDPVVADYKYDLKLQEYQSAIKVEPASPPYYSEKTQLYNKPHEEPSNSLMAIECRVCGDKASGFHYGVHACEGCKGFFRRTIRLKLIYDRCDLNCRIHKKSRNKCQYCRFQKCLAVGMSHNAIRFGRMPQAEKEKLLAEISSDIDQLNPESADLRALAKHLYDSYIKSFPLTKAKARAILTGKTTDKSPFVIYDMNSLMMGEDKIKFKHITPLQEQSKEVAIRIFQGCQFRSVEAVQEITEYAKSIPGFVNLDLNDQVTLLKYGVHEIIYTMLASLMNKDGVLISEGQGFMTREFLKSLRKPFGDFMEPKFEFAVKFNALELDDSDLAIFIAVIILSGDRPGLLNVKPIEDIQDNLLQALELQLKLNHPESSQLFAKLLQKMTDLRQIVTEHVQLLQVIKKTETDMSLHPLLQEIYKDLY
Chain of Agonist Androgen Response Element (ARE), AR (gene 367) (P10275 whole entry, looked up): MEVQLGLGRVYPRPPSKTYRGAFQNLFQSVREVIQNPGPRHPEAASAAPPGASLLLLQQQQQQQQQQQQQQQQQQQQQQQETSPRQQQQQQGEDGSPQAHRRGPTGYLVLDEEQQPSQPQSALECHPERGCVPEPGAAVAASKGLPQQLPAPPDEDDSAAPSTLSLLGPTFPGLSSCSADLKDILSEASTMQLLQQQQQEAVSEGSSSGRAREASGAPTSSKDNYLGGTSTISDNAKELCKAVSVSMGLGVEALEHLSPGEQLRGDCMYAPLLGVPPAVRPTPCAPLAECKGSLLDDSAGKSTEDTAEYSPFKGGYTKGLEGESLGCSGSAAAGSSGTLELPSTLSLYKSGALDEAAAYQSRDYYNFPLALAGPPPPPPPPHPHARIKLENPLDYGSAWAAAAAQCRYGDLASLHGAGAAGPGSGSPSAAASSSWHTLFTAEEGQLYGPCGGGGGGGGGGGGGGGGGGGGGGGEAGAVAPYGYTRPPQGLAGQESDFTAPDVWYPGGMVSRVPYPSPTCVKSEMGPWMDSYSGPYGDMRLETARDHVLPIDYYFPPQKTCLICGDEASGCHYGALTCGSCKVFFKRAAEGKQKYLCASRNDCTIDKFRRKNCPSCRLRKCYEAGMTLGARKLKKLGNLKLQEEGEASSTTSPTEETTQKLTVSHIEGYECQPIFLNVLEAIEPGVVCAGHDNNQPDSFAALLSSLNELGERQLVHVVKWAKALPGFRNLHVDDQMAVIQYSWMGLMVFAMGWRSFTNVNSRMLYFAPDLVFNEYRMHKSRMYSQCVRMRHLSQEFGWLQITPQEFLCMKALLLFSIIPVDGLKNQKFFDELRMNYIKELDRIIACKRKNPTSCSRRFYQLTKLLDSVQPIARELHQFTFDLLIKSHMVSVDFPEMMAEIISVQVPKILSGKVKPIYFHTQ
Chain of human Norepinephrine Transporter (NET), SLC6A2 (gene 6530) (P23975 whole entry, looked up): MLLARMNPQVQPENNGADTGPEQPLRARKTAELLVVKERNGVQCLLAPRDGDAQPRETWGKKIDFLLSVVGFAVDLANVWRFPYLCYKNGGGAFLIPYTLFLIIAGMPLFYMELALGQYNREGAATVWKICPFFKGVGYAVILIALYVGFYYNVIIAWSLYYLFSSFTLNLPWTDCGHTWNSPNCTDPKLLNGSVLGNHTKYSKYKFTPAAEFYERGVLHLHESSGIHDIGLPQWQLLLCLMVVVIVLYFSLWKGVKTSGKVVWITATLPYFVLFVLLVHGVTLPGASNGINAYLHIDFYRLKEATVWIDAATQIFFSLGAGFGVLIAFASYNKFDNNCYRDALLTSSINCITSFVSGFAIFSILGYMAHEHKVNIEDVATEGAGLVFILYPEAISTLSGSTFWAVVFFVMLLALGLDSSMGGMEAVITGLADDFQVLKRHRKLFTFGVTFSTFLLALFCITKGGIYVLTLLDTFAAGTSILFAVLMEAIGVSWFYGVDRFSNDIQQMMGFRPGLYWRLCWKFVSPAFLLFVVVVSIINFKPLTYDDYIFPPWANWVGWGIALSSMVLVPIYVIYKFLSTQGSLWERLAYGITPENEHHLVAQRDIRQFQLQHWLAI

CCOC(=O)C(SP(=S)(OC)OC)c1ccccc1 (stereo unspecified)
active: [1] 9.9 µM

Cc1cc(C(C)(C)c2ccc(O)c(C)c2)ccc1O
inactive: [3] | [4] | [6] | [9]
active: [1] 8.57 µM | [2] 5 µM | [5] 5 µM | [7] 5 µM | [8] 2.91 µM

CC(=Cc1ccccc1)[N+](=O)[O-]
active: [12] 16.6 µM
inactive: [10] | [11]

CC(O)(CS(=O)(=O)c1ccc(F)cc1)C(=O)Nc1ccc(C#N)c(C(F)(F)F)c1 (stereo unspecified)
inactive: [13] | [14]
active: [10] 0.026 µM | [12] 12.8 µM

COCCl
active: [11] 1.22 µM
inactive: [15] | [14]

N#Cc1cccnc1
inactive: [12] | [16] | [13] | [14]

CCOc1ccc(N)cc1
inactive: [12] | [16] | [13]

N#CCC#N
inactive: [11] | [17] | [12] | [14]

C=CCN=C=S
inactive: [12] | [15] | [16] | [14]

CCOCn1c(-c2ccc(Cl)cc2)c(C#N)c(Br)c1C(F)(F)F
inactive: [10] | [12] | [14] | [6] | [8]
active: [15] 12.3 µM | [16] 9.59 µM | [13] 25.2 µM | [2] 15.3 µM | [3] 6.2 µM | [4] 13.2 µM | [7] 7.15 µM | [18] 4.19 µM | [19] 5.33 µM | [9] 2.1 µM

O=C1c2ccccc2C(=O)C1C(=O)C(c1ccccc1)c1ccc(Cl)cc1 (stereo unspecified)
active: [10] 1.12 µM | [16] 50 µM | [13] 73.2 µM
inactive: [11] | [12] | [14]

CCCSP(=S)(OCC)Oc1ccc(SC)cc1 (stereo unspecified)
inactive: [12] | [14] | [20] | [18] | [19]
active: [15] 22.8 µM | [3] 14 µM | [4] 1.41 µM | [9] 6.35 µM

O=[N+]([O-])c1ccc(Cl)c([N+](=O)[O-])c1
active: [12] 8.64 µM
inactive: [11] | [14]

Cc1cc(Cl)ccc1OCCCC(=O)O
inactive: [11] | [15] | [16] | [13] | [14] | [20]

CC(C)=CC1C(C(=O)OCc2cccc(Oc3ccccc3)c2)C1(C)C (stereo unspecified)
active: [2] 29.3 µM | [3] 25.7 µM | [4] 26.9 µM | [9] 25.8 µM
inactive: [12] | [15] | [16] | [13] | [6] | [7] | [8] | [18] | [19]

O=C(CBr)c1ccc(O)cc1
inactive: [15] | [16] | [13] | [14]

O=C(NC(=O)c1c(F)cccc1F)Nc1ccc(Cl)cc1
inactive: [12] | [15] | [16] | [13] | [14]

O=C(NC(=O)c1c(F)cccc1F)Nc1cc(Cl)c(OC(F)(F)C(F)C(F)(F)F)cc1Cl (stereo unspecified)
inactive: [11] | [12] | [14]
active: [15] 50 µM | [16] 66.5 µM | [13] 50 µM

CCC[CH2][Sn]([Cl])([Cl])[CH2]CCC
active: [12] 1.76 µM
not listed: [1] | [5] | [11] | [13] | [15] | [16] | [17] | [20]
inactive: all other assays above

Oc1c(Br)cc(Br)cc1Br
active: [4] 36 µM | [9] 41.3 µM
inactive: [10] | [17] | [12] | [16] | [13] | [14] | [18] | [19]

Cc1cc(Cl)ccc1OC(C)C(=O)O (stereo unspecified)
inactive: [12] | [16] | [14]

CC(C)(C)c1cc([N+](=O)[O-])cc(C(C)(C)C)c1O
inactive: [10] | [3] | [4] | [18] | [19] | [9]

Cc1cc(Cl)ccc1O
inactive: [15] | [16] | [14] | [2] | [3] | [6] | [7] | [8] | [9]
active: [17] 63.8 µM | [4] 28.3 µM

CNC(=O)O/N=C/C(C)(C)S(C)(=O)=O
active: [11] 0.623 µM
inactive: [12] | [13] | [14]

CC(C)N(C(=O)CCl)c1ccccc1
active: [10] 6.48 µM
inactive: [11] | [12] | [14]

O=CCCl
inactive: [12] | [16] | [14]

C=CC(Cl)CCl (stereo unspecified)
inactive: [11] | [16] | [13] | [14] | [20]

O=S1(=O)OC(c2cc(Br)c(O)c(Br)c2)(c2cc(Br)c(O)c(Br)c2)c2ccccc21
inactive: [10] | [12]
active: [11] 0.214 µM | [16] 71.9 µM | [13] 14.4 µM | [14] 46.5 µM

O=C(O)COc1cc(Cl)c(Cl)cc1Cl
inactive: [11] | [15] | [13] | [14] | [20]
